From the supplement of paper PMC10849652
Targets with a hit are over-represented here; the source holds about 8,800 in all. About 0.5% of all pairs of compound and target were hits. Values without a mark were called inactive.

Experiments:
Assay in all cases: log2 fold change, soluble protein after heating vs DMSO (PISA); higher = thermal stabilisation; K562 lysate, 10 uM; active = over 0.2 and 3.5 SD of the protein, either way, in both replicates (recomputed)
lapatinib = compound: CS(=O)(=O)CCNCc1ccc(-c2ccc3ncnc(Nc4ccc(OCc5cccc(F)c5)c(Cl)c4)c3c2)o1 [lapatinib]
Method in brief: (§1)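 Values give the log-two fold change in thermal stability against solvent controls, from duplicates. Crude K562 extract at 1 mg/mL protein, made by dounce homogenisation in PBS pH 7.4 with 1 mM MgCl2, was treated with 10 μM compound for 30 min. After 3 min heating across 48°C-58°C, aliquots were pooled, adjusted to 0.5% NP-40 at 4°C and centrifuged at 21,000xg for 90 min. The supernatant was measured by TMTpro 16plex LC-MS/MS with channel sums equalised.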

pictilisib = compound: CS(=O)(=O)N1CCN(Cc2cc3nc(-c4cccc5[nH]ncc45)nc(N4CCOCC4)c3s2)CC1 [pictilisib]
Method in brief: as §1

crizotinib = compound: C[C@@H](Oc1cc(-c2cnn(C3CCNCC3)c2)cnc1N)c1c(Cl)ccc(F)c1Cl [crizotinib]
Method in brief: as §1

[1] = compound: C[C@H](C1=CC=C(C=C1)C(=O)NC2=C3C=CNC3=NC=C2)N
Method in brief: as §1

duvelisib = compound: C[C@H](Nc1ncnc2nc[nH]c12)c1cc2cccc(Cl)c2c(=O)n1-c1ccccc1 [duvelisib]
Method in brief: as §1

gandotinib = compound: Cc1cc(Nc2cc(CN3CCOCC3)c3nc(C)c(Cc4ccc(Cl)cc4F)n3n2)n[nH]1 [gandotinib]
Method in brief: as §1

tozasertib = compound: Cc1cc(Nc2cc(N3CCN(C)CC3)nc(Sc3ccc(NC(=O)C4CC4)cc3)n2)n[nH]1 [tozasertib]
Method in brief: as §1

doramapimod = compound: Cc1ccc(-n2nc(C(C)(C)C)cc2NC(=O)Nc2ccc(OCCN3CCOCC3)c3ccccc23)cc1 [doramapimod]
Method in brief: as §1

bafetinib = compound: Cc1ccc(NC(=O)c2ccc(CN3CC[C@H](N(C)C)C3)c(C(F)(F)F)c2)cc1Nc1nccc(-c2cncnc2)n1 [bafetinib]
Method in brief: as §1

[2] = compound: Cc1cccc(CC(=O)N2CCc3c2ccc(-c2cn(C)c4ncnc(N)c24)c3F)n1
Method in brief: as §1

nilotinib = compound: Cc1cn(-c2cc(NC(=O)c3ccc(C)c(Nc4nccc(-c5cccnc5)n4)c3)cc(C(F)(F)F)c2)cn1 [nilotinib]
Method in brief: as §1

[3] = compound: Cc1nc(Nc2n[nH]c3c2CN(C(=O)N[C@H](CN(C)C)c2ccccc2)C3(C)C)c2sccc2n1
Method in brief: as §1

dasatinib = compound: Cc1nc(Nc2ncc(C(=O)Nc3c(C)cccc3Cl)s2)cc(N2CCN(CCO)CC2)n1 [dasatinib]
Method in brief: as §1

[4] = compound: Cc1ncc(-c2ccnc(Nc3ccc(S(C)(=O)=O)cc3)n2)n1C(C)C
Method in brief: as §1

[5] = compound: Cn1cc(-c2ccc3c(c2)CCN3C(=O)Cc2cccc(C(F)(F)F)c2)c2c(N)ncnc21
Method in brief: as §1

quisinostat = compound: Cn1cc(CNCC2CCN(c3ncc(C(=O)NO)cn3)CC2)c2ccccc21 [quisinostat]
Method in brief: as §1

tipifarnib = compound: Cn1cncc1[C@@](N)(c1ccc(Cl)cc1)c1ccc2c(c1)c(-c1cccc(Cl)c1)cc(=O)n2C [tipifarnib]
Method in brief: as §1

[6] = compound: NC(=O)Nc1cc(-c2cccc(F)c2)sc1C(=O)N[C@H]1CCCNC1
Method in brief: as §1

[7] = compound: NC(=O)c1cnc(N[C@@H]2CCCC[C@@H]2N)nc1Nc1cccc(-n2nccn2)c1
Method in brief: as §1

[8] = compound: NC1(c2ccc(-c3nc4ccn5c(=O)[nH]nc5c4cc3-c3ccccc3)cc2)CCC1
Method in brief: as §1

Chain of UniProt Q7L523 (Q7L523 whole entry, looked up): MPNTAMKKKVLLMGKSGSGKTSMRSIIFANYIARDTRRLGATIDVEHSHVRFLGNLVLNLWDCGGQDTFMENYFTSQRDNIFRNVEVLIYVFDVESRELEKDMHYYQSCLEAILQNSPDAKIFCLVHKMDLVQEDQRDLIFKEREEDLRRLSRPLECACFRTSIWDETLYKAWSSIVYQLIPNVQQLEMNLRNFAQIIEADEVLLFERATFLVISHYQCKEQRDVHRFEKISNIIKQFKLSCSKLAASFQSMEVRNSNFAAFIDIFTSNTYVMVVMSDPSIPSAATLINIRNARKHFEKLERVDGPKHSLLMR
Chain of UniProt Q9Y4B4 (Q9Y4B4 whole entry, looked up): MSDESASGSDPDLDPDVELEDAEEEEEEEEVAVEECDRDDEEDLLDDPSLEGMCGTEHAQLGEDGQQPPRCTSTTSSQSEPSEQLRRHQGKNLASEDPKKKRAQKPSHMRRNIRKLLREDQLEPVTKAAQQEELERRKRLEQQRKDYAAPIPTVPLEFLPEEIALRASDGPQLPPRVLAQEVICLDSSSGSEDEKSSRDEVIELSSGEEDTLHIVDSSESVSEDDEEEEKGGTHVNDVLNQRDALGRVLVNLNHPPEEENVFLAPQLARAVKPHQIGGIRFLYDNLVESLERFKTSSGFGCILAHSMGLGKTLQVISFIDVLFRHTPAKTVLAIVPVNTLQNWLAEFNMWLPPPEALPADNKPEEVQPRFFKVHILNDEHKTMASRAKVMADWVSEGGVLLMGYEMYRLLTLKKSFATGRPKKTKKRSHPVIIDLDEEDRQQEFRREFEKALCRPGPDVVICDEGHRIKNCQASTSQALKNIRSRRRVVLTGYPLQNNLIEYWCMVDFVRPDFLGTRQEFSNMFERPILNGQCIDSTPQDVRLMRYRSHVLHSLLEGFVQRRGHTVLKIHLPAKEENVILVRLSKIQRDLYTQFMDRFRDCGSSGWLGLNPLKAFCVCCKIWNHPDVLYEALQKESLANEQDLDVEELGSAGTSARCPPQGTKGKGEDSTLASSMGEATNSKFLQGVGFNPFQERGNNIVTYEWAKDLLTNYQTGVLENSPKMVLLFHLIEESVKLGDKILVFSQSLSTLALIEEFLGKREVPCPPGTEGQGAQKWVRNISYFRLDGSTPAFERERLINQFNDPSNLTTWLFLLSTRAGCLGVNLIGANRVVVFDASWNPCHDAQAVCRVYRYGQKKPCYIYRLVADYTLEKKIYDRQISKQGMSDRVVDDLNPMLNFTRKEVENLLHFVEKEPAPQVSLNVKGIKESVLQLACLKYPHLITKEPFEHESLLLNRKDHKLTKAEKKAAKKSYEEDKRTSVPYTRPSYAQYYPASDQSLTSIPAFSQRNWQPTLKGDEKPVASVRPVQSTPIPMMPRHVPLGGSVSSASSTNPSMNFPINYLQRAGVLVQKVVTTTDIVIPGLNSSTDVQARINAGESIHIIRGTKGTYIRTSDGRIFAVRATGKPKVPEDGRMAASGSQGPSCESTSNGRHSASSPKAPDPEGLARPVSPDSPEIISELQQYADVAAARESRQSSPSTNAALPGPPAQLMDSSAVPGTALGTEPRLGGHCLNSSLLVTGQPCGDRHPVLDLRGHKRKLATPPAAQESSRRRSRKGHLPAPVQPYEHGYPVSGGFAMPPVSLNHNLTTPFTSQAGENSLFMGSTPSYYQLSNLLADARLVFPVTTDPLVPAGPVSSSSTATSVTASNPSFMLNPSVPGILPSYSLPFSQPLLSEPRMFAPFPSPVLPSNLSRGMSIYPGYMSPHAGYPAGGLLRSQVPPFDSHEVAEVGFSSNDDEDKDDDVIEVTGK
Chain of UniProt P18754 (P18754 whole entry, looked up): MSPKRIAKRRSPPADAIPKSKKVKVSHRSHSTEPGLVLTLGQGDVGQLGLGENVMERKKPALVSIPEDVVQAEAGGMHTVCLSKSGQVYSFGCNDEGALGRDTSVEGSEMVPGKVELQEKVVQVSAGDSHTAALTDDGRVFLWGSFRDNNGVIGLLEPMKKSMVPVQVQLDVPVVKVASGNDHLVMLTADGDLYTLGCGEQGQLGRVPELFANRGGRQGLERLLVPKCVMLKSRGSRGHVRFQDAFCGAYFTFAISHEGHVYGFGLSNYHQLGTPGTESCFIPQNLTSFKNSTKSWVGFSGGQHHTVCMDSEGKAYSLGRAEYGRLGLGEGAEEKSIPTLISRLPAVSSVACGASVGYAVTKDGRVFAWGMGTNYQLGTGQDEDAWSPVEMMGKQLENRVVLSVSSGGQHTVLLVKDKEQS
Chain of UniProt Q86U06 (Q86U06 whole entry, looked up): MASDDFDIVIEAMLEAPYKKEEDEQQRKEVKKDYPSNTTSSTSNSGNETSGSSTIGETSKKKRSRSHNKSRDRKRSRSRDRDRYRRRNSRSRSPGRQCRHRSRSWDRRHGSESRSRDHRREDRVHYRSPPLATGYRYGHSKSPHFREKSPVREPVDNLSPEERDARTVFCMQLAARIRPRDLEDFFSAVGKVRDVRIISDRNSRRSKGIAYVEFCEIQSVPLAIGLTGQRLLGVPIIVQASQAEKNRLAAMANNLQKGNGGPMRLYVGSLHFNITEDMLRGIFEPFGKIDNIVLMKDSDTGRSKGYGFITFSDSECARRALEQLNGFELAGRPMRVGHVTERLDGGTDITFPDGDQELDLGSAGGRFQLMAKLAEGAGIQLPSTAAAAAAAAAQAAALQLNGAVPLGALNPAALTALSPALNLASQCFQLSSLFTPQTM
Chain of UniProt Q9HBH5 (Q9HBH5 whole entry, looked up): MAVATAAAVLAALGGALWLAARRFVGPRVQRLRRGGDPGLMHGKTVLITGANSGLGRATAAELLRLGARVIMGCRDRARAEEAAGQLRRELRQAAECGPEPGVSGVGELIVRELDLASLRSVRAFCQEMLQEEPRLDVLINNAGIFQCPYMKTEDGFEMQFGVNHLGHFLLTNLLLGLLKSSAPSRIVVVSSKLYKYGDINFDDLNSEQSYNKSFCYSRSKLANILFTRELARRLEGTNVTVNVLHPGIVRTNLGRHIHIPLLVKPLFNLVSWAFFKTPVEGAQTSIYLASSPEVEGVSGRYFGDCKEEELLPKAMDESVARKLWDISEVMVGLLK
Chain of UniProt Q9BWF3 (Q9BWF3 whole entry, looked up): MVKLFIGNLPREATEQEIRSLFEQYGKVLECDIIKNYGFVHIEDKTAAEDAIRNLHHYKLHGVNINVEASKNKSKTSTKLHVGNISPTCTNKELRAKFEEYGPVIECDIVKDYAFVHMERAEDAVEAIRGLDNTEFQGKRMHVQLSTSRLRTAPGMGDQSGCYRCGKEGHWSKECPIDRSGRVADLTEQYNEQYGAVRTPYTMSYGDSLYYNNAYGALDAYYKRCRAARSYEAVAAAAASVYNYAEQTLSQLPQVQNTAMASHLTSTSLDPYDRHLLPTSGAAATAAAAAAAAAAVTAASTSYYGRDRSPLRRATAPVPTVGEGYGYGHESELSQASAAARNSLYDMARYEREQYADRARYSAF

| Target | log2 fold change (lapatinib) | log2 fold change (pictilisib) | log2 fold change (crizotinib) | log2 fold change [1] | log2 fold change (duvelisib) | log2 fold change (gandotinib) | log2 fold change (tozasertib) | log2 fold change (doramapimod) | log2 fold change (bafetinib) | log2 fold change [2] | log2 fold change (nilotinib) | log2 fold change [3] | log2 fold change (dasatinib) | log2 fold change [4] | log2 fold change [5] | log2 fold change (quisinostat) | log2 fold change (tipifarnib) | log2 fold change [6] | log2 fold change [7] | log2 fold change [8] |
| --- | --- | --- | --- | --- | --- | --- | --- | --- | --- | --- | --- | --- | --- | --- | --- | --- | --- | --- | --- | --- |
| RBM4 (UniProt Q9BWF3) | -0.015 | -0.01 | 0.018 | 0.183 | -0.003 | -0.097 | 0.075 | -0.109 | -0.02 | -0.069 | -0.086 | -0.011 | 0.032 | 0.029 | 0.03 | 0.033 | -0.067 | 0.034 | 0.046 | 0.029 |
| RPL28 (UniProt P46779) | 0.01 | 0.047 | 0.043 | 0.234 | 0.018 | -0.098 | -0.018 | -0.046 | 0.056 | -0.059 | -0.018 | -0.011 | 0.009 | -0.015 | -0.005 | 0.08 | 0.002 | -0.028 | -0.011 | -0.023 |
| RBM23 isoform 2 (UniProt Q86U06) | 0.056 | -0.053 | -0.076 | 0.044 | -0.008 | 0.272 | 0.053 | 0.489 (active) | -0.114 | 0.083 | 0.172 | 0.021 | -0.004 | -0.065 | -0.061 | -0.047 | -0.168 | -0.024 | -0.056 | 0.021 |
| RAD54L2 (UniProt Q9Y4B4) | -0.209 | -0.018 | -0.037 | -0.174 | 0.026 | -0.163 | -0.166 | -0.02 | -0.095 | 0.067 | -0.037 | -0.03 | -0.053 | -0.047 | -0.15 | -0.009 | -0.105 | -0.013 | 0.035 | -0.091 |
| RBM8A (UniProt Q9Y5S9) | 0.01 | 0.017 | 0.135 | 0.277 (active) | -0.014 | -0.209 | 0.06 | -0.038 | -0.017 | -0.2 | -0.005 | 0.025 | 0.023 | 0.004 | 0.067 | 0.187 | 0.051 | -0.016 | 0 | 0.108 |
| RRAGA (UniProt Q7L523) | 0 | -0.06 | -0.084 | 0.075 | 0.063 | -0.035 | -0.033 | -0.058 | -0.018 | -0.02 | -0.144 | 0.032 | -0.025 | -0.065 | 0.024 | -0.045 | 0.109 | 0.082 | 0.033 | -0.04 |
| RCC1 isoform 2 (UniProt P18754) | -0.018 | 0.009 | -0.063 | -0.019 | 0.017 | -0.066 | 0.011 | -0.017 | -0.01 | 0.034 | 0.024 | -0.024 | -0.071 | 0.021 | 0.034 | 0.001 | -0.011 | 0.027 | -0.02 | -0.043 |
| RDH14 (UniProt Q9HBH5) | 0.082 | -0.028 | 0.009 | -0.191 | 0.002 | 0.176 | 0.043 | 0 | -0.005 | 0.198 | 0.008 | -0.006 | 0.023 | 0.004 | 0.009 | -0.016 | 0.065 | -0.011 | -0.077 | 0.048 |
